Data on 54 molecules can be found in the antibiotic and cytotoxicity screens of Wong et al. (2023).

The whole screen tested about 39,000 compounds, of which about 1,500 (3.8%) were called active. This is one part of a sample in which actives are shown more often than they occur.

This test concerns HSkMC (human skeletal muscle cells). The test is described as follows: cytotoxicity call (relative viability < 0.9). The conditions noted are these: 10 µM.
Turning to `COc1ccc2c3c([nH]c2c1)[C@H](CO)N(C[C@]13CCN(CC1)C(=O)Nc1c(noc1C)C)C(=O)Nc1ccc(cc1)F`, the cytotoxicity call is “inactive”.

As for `COc1ccc(NC(=O)Nc2cccc3c2O[C@@H](CN(C)S(=O)(=O)c2cn(C)cn2)[C@@H](C)CN([C@@H](C)CO)C3=O)cc1`, the cytotoxicity call was “inactive”.

With `C[C@@H]1CN([C@@H](C)CO)C(=O)Cc2cc(NC(=O)Nc3ccc4c(c3)OCO4)ccc2O[C@H]1CN(C)Cc1ccc(-c2ccccc2)cc1`, the cytotoxicity call was “inactive”.

Turning to `Cc1noc(C)c1NC(=O)N(C)C[C@H]1Oc2ccc(NS(=O)(=O)c3cccs3)cc2CC(=O)N([C@@H](C)CO)C[C@@H]1C`, the cytotoxicity call is “inactive”.

Turning to `CC(=O)N(C)C[C@H]1Oc2ncc(C#CC(C)(C)O)cc2C(=O)N([C@H](C)CO)C[C@H]1C`, the cytotoxicity call was “inactive”.

Regarding `O=C(Nc1cc(Cl)ccc1Cl)c1cc(Br)ccc1NS(=O)(=O)c1ccc(Cl)c([N+](=O)[O-])c1`, the cytotoxicity call is “inactive”.

As to `C[C@H](CO)N1C[C@H](C)[C@H](CN(C)C(=O)Nc2cccc3ccccc23)OCCCC[C@H](C)Oc2ccc(NS(=O)(=O)c3cn(C)cn3)cc2C1=O`, the cytotoxicity call is “inactive”.

With `COc1ccc(S(=O)(=O)N(C)C[C@@H]2Oc3c(NC(=O)NC(C)C)cccc3C(=O)N([C@H](C)CO)C[C@@H]2C)cc1`, the cytotoxicity call was “inactive”.

In the case of `COc1c(C)cccc1C(=O)N1CC[C@H](c2nn(CCN)c3ncccc23)C1`, the cytotoxicity call was “inactive”.

For `C[C@@H]1CN([C@@H](C)CO)S(=O)(=O)c2ccc(C#Cc3ccccc3)cc2O[C@H]1CN(C)C(=O)Cc1ccccn1`, the cytotoxicity call was “inactive”.

With `C[C@H](CO)N1C[C@H](C)[C@@H](CN(C)C(=O)CCN2CCCCC2)Oc2ncc(C#Cc3ccccn3)cc2C1=O`, the cytotoxicity call is “inactive”.

Take `C[C@@H]1CN([C@@H](C)CO)C(=O)c2cc(NC(=O)Nc3ccc4c(c3)OCO4)ccc2O[C@@H](C)CCCCO[C@@H]1CN(C)Cc1ccc(C(F)(F)F)cc1`: the cytotoxicity call was “inactive”.

For the molecule `C[C@H](CO)N1C[C@H](C)[C@@H](CN(C)Cc2ccc(-c3ccccc3)cc2)Oc2ccc(NC(=O)Nc3ccc(F)cc3)cc2C1=O`, the cytotoxicity call is “inactive”.

As to `CC(C)NC(=O)Nc1ccc2c(c1)CC(=O)N([C@@H](C)CO)C[C@H](C)[C@H](CN(C)Cc1ccc3c(c1)OCO3)O2`, the cytotoxicity call is “inactive”.

In the case of `C[C@@H]1CCCCO[C@H](CN(C)S(=O)(=O)c2ccccc2)[C@H](C)CN([C@@H](C)CO)C(=O)c2cc(NC(=O)Nc3ccc(F)cc3)ccc2O1`, the cytotoxicity call is “inactive”.

As to `C[C@@H]1CCCCO[C@@H](CN(C)Cc2ccc(C(F)(F)F)cc2)[C@@H](C)CN([C@@H](C)CO)C(=O)c2cc(NC(=O)Nc3ccccc3)ccc2O1`, the cytotoxicity call was “inactive”.

For the molecule `C[C@@H]1CN([C@@H](C)CO)S(=O)(=O)c2ccc(C#Cc3ccc(F)cc3)cc2O[C@@H]1CN(C)S(C)(=O)=O`, the cytotoxicity call is “inactive”.

In the case of `O=C(C[C@@H]1CC[C@@H]2[C@H](COC[C@@H](O)CN2C(=O)c2ccc3c(c2)OCO3)O1)NCCN1CCCC1`, the cytotoxicity call is “inactive”.

In the case of `C[C@@H]1CN([C@@H](C)CO)C(=O)c2cc(NC(=O)Nc3cccc4ccccc34)ccc2O[C@@H](C)CCCCO[C@H]1CN(C)C(=O)Nc1cccc2ccccc12`, the cytotoxicity call was “inactive”.

With `C[C@H](NC(=O)C[C@H]1CC[C@H](NC(=O)CN2CCOCC2)[C@@H](CO)O1)c1ccccc1`, the cytotoxicity call was “inactive”.

For the molecule `COc1ccc([C@H]2CC=CC[C@H](C)Oc3ccccc3C(=O)N(C)[C@H](Cc3ccccc3)C(=O)N2)c(OC)c1`, the cytotoxicity call is “inactive”.

For `C[C@@H]1CN([C@@H](C)CO)C(=O)c2cc(C#Cc3ccccc3F)cnc2O[C@@H]1CN(C)C(=O)Cc1ccncc1`, the cytotoxicity call was “inactive”.

Turning to `CC(C)NC(=O)Nc1ccc2c(c1)C(=O)N([C@@H](C)CO)C[C@@H](C)[C@@H](CN(C)S(=O)(=O)c1cn(C)cn1)OCCCC[C@H](C)O2`, the cytotoxicity call was “inactive”.

As to `Cc1ccccc1[C@@H](c1ncccc1C)N(C)C(=O)C1CCN(CCOc2ccc(Cl)cc2Cl)CC1`, the cytotoxicity call is “active”.

For the molecule `C[C@@H]1CN([C@@H](C)CO)S(=O)(=O)c2ccc(C#Cc3ccccc3)cc2O[C@@H]1CN(C)C(=O)CN(C)C`, the cytotoxicity call was “inactive”.

On to `C[C@H](CO)N1C[C@H](C)[C@@H](CN(C)Cc2ccc(Cl)c(Cl)c2)Oc2c(NC(=O)c3ccc(-c4nccs4)cc3)cccc2C1=O`, for which the cytotoxicity call is “inactive”.

Take `C[C@H](CO)N1C[C@H](C)[C@@H](CN(C)Cc2ccc(-c3ccccc3)cc2)Oc2ccc(NS(=O)(=O)c3cccs3)cc2C1=O`: the cytotoxicity call is “inactive”.

For `C[C@@H]1CN([C@@H](C)CO)C(=O)c2cc(C#CCN(C)C)cnc2O[C@H]1CN(C)S(C)(=O)=O`, the cytotoxicity call is “inactive”.

Take `C[C@@H]1CCCCO[C@H](CN(C)Cc2ccc(C(F)(F)F)cc2)[C@H](C)CN([C@H](C)CO)C(=O)c2cc(NC(=O)NC3CCCCC3)ccc2O1`: the cytotoxicity call was “active”.

Regarding `C[C@@H]1CN([C@H](C)CO)C(=O)c2cccc(NC(=O)Nc3ccc(F)cc3)c2O[C@H]1CN(C)C(=O)Nc1ccc(C(F)(F)F)cc1`, the cytotoxicity call was “inactive”.

Consider `C[C@H]1CCCCO[C@H](CN(C)Cc2ccccc2)[C@@H](C)CN([C@@H](C)CO)C(=O)c2cc(NC(=O)C3CCCCC3)ccc2O1`, for which the cytotoxicity call is “inactive”.

In the case of `C[C@@H]1CN([C@@H](C)CO)C(=O)c2cc(NC(=O)Nc3ccccc3)ccc2O[C@@H](C)CCCCO[C@H]1CN(C)Cc1ccc(C(F)(F)F)cc1`, the cytotoxicity call was “active”.

Turning to `C[C@@H]1CN([C@H](C)CO)C(=O)Cc2cc(NS(C)(=O)=O)ccc2O[C@@H]1CN(C)S(=O)(=O)c1ccc(F)cc1`, the cytotoxicity call was “inactive”.

Regarding `C[C@H](CO)N1C[C@H](C)[C@@H](CN(C)Cc2ccc(-c3ccccc3)cc2)Oc2ccc(NS(=O)(=O)c3ccc(F)cc3)cc2CC1=O`, the cytotoxicity call is “inactive”.

`CCCCCCCCCCCCCCCC[N+](C)(C)CCN(Cc1ccc(OC)cc1)c1ncccn1`: the cytotoxicity call was “active”.

On to `O=C(CCCCCCC(=O)Nc1ccc([C@H]2O[C@@H](COc3ccccc3)C[C@H](c3ccccc3)O2)cc1)NO`, for which the cytotoxicity call was “inactive”.

For the molecule `CN1C(=O)c2cc(NC(=O)c3cnccn3)ccc2OC[C@@H]2O[C@H](CC(=O)N[C@H]3CCN(Cc4ccccc4)C3)CC[C@@H]21`, the cytotoxicity call was “inactive”.

`Cc1noc(C)c1S(=O)(=O)Nc1ccc2c(c1)CC(=O)N([C@H](C)CO)C[C@H](C)[C@@H](CN(C)S(C)(=O)=O)O2`: the cytotoxicity call is “inactive”.

With `C[C@@H]1CN([C@@H](C)CO)C(=O)c2cc(NC(=O)Cc3cn(C)c4ccccc34)ccc2O[C@@H]1CN(C)C(=O)Nc1ccc(C(F)(F)F)cc1`, the cytotoxicity call was “active”.

As to `C[C@H]1CCCCO[C@H](CN(C)C(=O)Nc2cccc3ccccc23)[C@@H](C)CN([C@@H](C)CO)C(=O)c2cc(NS(=O)(=O)c3cn(C)cn3)ccc2O1`, the cytotoxicity call is “inactive”.

As for `O=C(O[C@@H]1O[C@@H]2COC(=O)c3cc(O)c(O)c(O)c3-c3c(cc(O)c(O)c3O)C(=O)O[C@H]2[C@H](OC(=O)c2cc(O)c(O)c(O)c2)[C@H]1OC(=O)c1cc(O)c(O)c(O)c1)c1cc(O)c(O)c(O)c1`, the cytotoxicity call is “active”.

Regarding `O=C(C[C@@H]1CC[C@@H]2[C@H](COC[C@@H](O)CN2C(=O)c2cnccn2)O1)N1CCN(c2ccccc2)CC1`, the cytotoxicity call is “inactive”.

With `COC(=O)c1c(CC[C@@H](CO)NC(=O)N[C@@H](Cc2ccccc2)Cn2cc(-c3ccccn3)nn2)oc(C(=O)N2CCOCC2)c1C(=O)OC`, the cytotoxicity call is “inactive”.

As for `C[C@@H]1CCCCO[C@@H](CN(C)Cc2ccc3c(c2)OCO3)[C@H](C)CN([C@H](C)CO)C(=O)c2cc(NC(=O)Nc3ccc(C(F)(F)F)cc3)ccc2O1`, the cytotoxicity call was “active”.

For `COc1ccc2c3c(n(c2c1)C)[C@H](CO)N(C[C@]13CN(C1)C(=O)CN1CCOCC1)C(=O)Nc1ccc(cc1)F`, the cytotoxicity call is “inactive”.

Regarding `CC(C)(N)c1cn(C2CCN(C(=O)C3CCC(C(C)(C)C)CC3)CC2)nn1` (centres undefined), the cytotoxicity call was “inactive”.

In the case of `C[C@@H]1CN([C@@H](C)CO)C(=O)c2cccc(NC(=O)Nc3ccc(C(F)(F)F)cc3)c2O[C@@H]1CN(C)C(=O)Nc1ccc(C(F)(F)F)cc1`, the cytotoxicity call is “active”.

On to `COc1ccc(CN(C)C[C@H]2OCCCC[C@H](C)Oc3ccc(NS(=O)(=O)c4ccc(OC)cc4)cc3C(=O)N([C@H](C)CO)C[C@@H]2C)cc1`, for which the cytotoxicity call was “inactive”.

In the case of `C[C@H]1CN([C@@H](C)CO)C(=O)Cc2cc(NC(=O)Nc3ccc(C(F)(F)F)cc3)ccc2O[C@@H]1CN(C)Cc1ccc(Cl)c(Cl)c1`, the cytotoxicity call was “inactive”.

With `O=C(O)C[C@](O)(Cc1ccc(O)cc1)C(=O)O`, the cytotoxicity call is “inactive”.

Consider `Cc1noc(C)c1S(=O)(=O)Nc1ccc2c(c1)CC(=O)N([C@H](C)CO)C[C@H](C)[C@H](CN(C)Cc1ccc3c(c1)OCO3)O2`, for which the cytotoxicity call is “inactive”.

Take `C[C@@H]1CCCCO[C@@H](CN(C)C(=O)c2ccccc2)[C@@H](C)CN([C@@H](C)CO)C(=O)c2cc(NC(=O)Nc3ccccc3)ccc2O1`: the cytotoxicity call is “inactive”.

Regarding `C[C@@H]1CN([C@@H](C)CO)C(=O)Cc2cc(NC(=O)Nc3ccc(C(F)(F)F)cc3)ccc2O[C@@H]1CN(C)C(=O)Nc1ccccc1`, the cytotoxicity call was “active”.

`O=C(O[C@@H]1O[C@@H]2COC(=O)c3cc(Oc4c(C(=O)O)cc(O)c(O)c4O)c(O)c(O)c3-c3c(cc(O)c(O)c3O)C(=O)O[C@H]2[C@H](OC(=O)c2cc(O)c(O)c(O)c2)[C@H]1OC(=O)c1cc(O)c(O)c(O)c1)c1cc(O)c(O)c(O)c1`: the cytotoxicity call was “inactive”.
